Experimental data reported in PubChem BioAssay (NCATS).
Inconclusive results are not listed. Active and inactive are the calls of the source. The call rests on the fitted dose curve; in most records, active means well fitted curve in the direction sought with a large enough effect; inconclusive means small, poorly fitted or top-dose-only effect, or another doubt; inactive means no such curve, though single readings can be large; an effect the other way counts as inactive or inconclusive.

How the values were obtained:
[1] = biological target: Glutathione peroxidase 1 (Homo sapiens) (UniProt P07203); assay: Primary qHTS Assay for Inhibitors of Recombinant Selenoprotein Glutathione Peroxidase 1 (GPX1) (AID 1845191); further: nearly all actives have a fitted effect of over 65% in size; on activity, negative = inhibition: on the % scale 0 is the no-effect control and ±100 the full control effect
Procedure, shortened: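 GPX1 10 nM, GR 100 nM, GSH 1 mM, NADPH 0.5 mM, CHP 0.5 mM (final). 30-min cpd preincubation, RT. Ex340/Em450 read t=0, t=15 min.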

[2] = biological target: Phospholipid hydroperoxide glutathione peroxidase GPX4 (Homo sapiens) (UniProt P36969); assay: Primary qHTS Assay for Inhibitors of Recombinant Selenoprotein Glutathione Peroxidase 4 (GPX4) (AID 1845192); further: nearly all actives have a fitted effect of over 65% in size; on activity change, negative = inhibition: series mostly up to about 50 µM; on the % scale 0 is the no-effect control and ±100 the full control effect
Procedure, shortened: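 qHTS, GR-coupled: GPX4 200 nM + cpd 30 min RT → GSH 1 mM, NADPH 0.5 mM, GR 100 nM → CHP 0.5 mM start; fluor 340/450 at t0 and t15 min; no-enzyme wells as control.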

[3] = biological target: Luciferin 4-monooxygenase (Photinus pyralis) (UniProt P08659); assay: Primary firefly luciferase (FLuc) qHTS assay for identification of artifact compounds. (AID 1845220); further: nearly all actives have a fitted effect of over 60% in size; further: potency means the concentration at half of the fitted maximal effect;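 on activity change, negative = inhibition: series mostly up to about 54 µM; plate controls were DMSO vehicle for no effect and no enzyme for full effect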
Procedure, shortened: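 In this counter-screen for luciferase artifacts, test compounds met substrate (10 uM each luciferin and ATP) before 10 nM enzyme started the reaction. Light output was measured 5 min later.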

[4] = Primary fluorescence-based thiol-reactive (MSTI) qHTS assay for identification of artifact compounds. (AID 1845221); further: nearly all actives have a fitted effect of over 65% in size; further: potency means the concentration at half of the fitted maximal effect;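 on activity change, negative = thiol reactive: series mostly up to about 54 µM; thiol-reactive compounds lower the probe fluorescence signal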
Procedure, shortened: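 A multi-concentration qHTS design tested compounds against 4 uM MSTI, pH 7.4 phosphate-buffered saline. Plates were protected from light for 1 h at room temperature before imaging fluorescence.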

[5] = tested on: Nanoluciferase (engineered Oplophorus gracilirostris luciferase); assay: Primary Nanoluciferase (NLuc) qHTS assay for identification of artifact compounds. (AID 1845222);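 further: NLuc secreted into diluted conditioned medium of S16 cells; series mostly up to about 54 µM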
Procedure, shortened: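 Using secreted nanoluciferase in S16 culture medium (0.22 um filtered, 1:55 dilution), compounds were preincubated 15 min at RT. Signal was generated with Nano-Glo reagent (1:100) over 5 min.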

[6] = Primary redox qHTS assay for identification of artifact compounds. (AID 1845223); further: potency means the concentration at half of the fitted maximal effect;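 on redox activity (% of DA3003): 0% = DMSO and 100% = reference compound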
Procedure, shortened: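 Redox-cycling detection via DTT (250 uM final) oxidation coupled to Amplex Red (25 uM)/HRP (250 mU/mL) in HBSS. 15 min preincubation plus 30 min after DTT, room temperature. Ex/Em 525/598 nm; 4-parameter Hill fit against DMSO and 10 uM DA3003.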

Sequence of Phospholipid hydroperoxide glutathione peroxidase GPX4 (Homo sapiens) (P36969 whole entry, looked up): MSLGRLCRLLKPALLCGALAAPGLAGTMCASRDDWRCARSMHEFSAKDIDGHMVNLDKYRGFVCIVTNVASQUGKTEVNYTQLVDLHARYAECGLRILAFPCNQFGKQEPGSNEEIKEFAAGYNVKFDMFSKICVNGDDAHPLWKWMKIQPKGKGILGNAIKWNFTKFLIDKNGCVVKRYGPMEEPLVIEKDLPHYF
Sequence of Glutathione peroxidase 1 (Homo sapiens) (P07203 whole entry, looked up): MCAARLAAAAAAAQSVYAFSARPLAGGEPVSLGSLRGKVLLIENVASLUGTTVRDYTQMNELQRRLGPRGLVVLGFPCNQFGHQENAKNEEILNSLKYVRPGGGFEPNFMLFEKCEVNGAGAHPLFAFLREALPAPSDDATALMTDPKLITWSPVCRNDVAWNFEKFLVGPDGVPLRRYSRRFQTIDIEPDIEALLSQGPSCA

OC/C=C/C=C/[C@H]1Cc2cc(O)cc(O)c2O1
inactive: Potency [1] | Potency [2] | Potency [3] | Potency [5]
active: Potency [4] 8.44 µM | Potency [6] 18.9 µM

Cc1ccc(Cc2c(C)nc3nc(SCC(=O)NCCN4CCNCC4)nn3c2C)cc1
inactive: Potency [1] | Potency [2] | Potency [3] | Potency [4] | Potency [5] | Potency [6]

Oc1ccc2nc(CN3CCC(Cc4ccccc4F)CC3)[nH]c2c1
inactive: Potency [1] | Potency [2] | Potency [3] | Potency [4] | Potency [5] | Potency [6]

CS(=O)(=O)c1ccc([C@H](CC2CCCC2)C(=O)Nc2nccs2)cc1
inactive: Potency [1] | Potency [2] | Potency [3] | Potency [4] | Potency [5]

C[C@@H]1CCC2C(C)(C)[C@H](O)CC[C@]2(C)[C@@]12Cc1c(O)cc3c(c1O2)CNC3=O (some centres not stated)
inactive: Potency [1] | Potency [2] | Potency [3] | Potency [4] | Potency [5] | Potency [6]

C=CC(=O)Nc1cc(Nc2nccc(-c3c[nH]c4ccccc34)n2)c(OC)cc1N(C)CCN(C)C
inactive: Potency [1] | Potency [2] | Potency [3] | Potency [5]
active: Potency [4] 1.68 µM

COc1c2c(c(C)c3c1C(=O)OC3)O[C@@]1(C)CC(O)C(C(C)(C)O)[C@](C)(CCC(=O)O)[C@H]1C2 (some centres not stated)
inactive: Potency [1] | Potency [2] | Potency [3] | Potency [4] | Potency [5] | Potency [6]

C[C@@H]1O[C@@H](O[C@H]2[C@H](O[C@H]3[C@H](O[C@H]4CC[C@@]5(C)C(CC[C@]6(C)C5CC=C5[C@@H]7CC(C)(C)CC[C@]7(C(=O)O[C@@H]7O[C@H](CO)[C@@H](O[C@@H]8O[C@@H](C)[C@H](O)[C@@H](O)[C@H]8O)[C@H](O)[C@H]7O)CC[C@]56C)C4(C)C)OC[C@H](O)[C@@H]3O)O[C@H](CO)[C@@H](O)[C@@H]2O)[C@H](O)[C@H](O)[C@H]1O (some centres not stated)
inactive: outcome [1] inactive [at 9.52 µM] | activity change, negative = inhibition [2] 0.115% [at 9.73 µM] | outcome [3] inactive [at 11.6 µM] | activity change, negative = thiol reactive [4] 125% [at 11.5 µM] | activity, negative = inhibition [5] 4.91% [at 11.6 µM] | redox activity (% of DA3003) [6] 19.8% [at 11.5 µM]

C=C1CCC2C(C)(C)C(O)CCC2(C)C1CCC(C)CCO (configuration not stated)
inactive: Potency [1] | Potency [2] | Potency [3] | Potency [5]
active: Potency [4] 16.5 µM

COC1C(=O)CCC2(CO2)C1(O)C1(C)OC1CC=C(C)C (configuration not stated)
active: Potency [4] 11.9 µM
inactive: Potency [1] | Potency [2] | Potency [3] | Potency [5]

CC[C@H](NC(=O)[C@H](CS(=O)(=O)CC1CC1)N[C@@H](c1ccc(F)cc1)C(F)(F)F)C(=O)C(=O)NC1CC1
inactive: Potency [1] | Potency [2] | Potency [3] | Potency [4] | Potency [5] | Potency [6]

CC1(C)CC[C@]2(C(=O)O[C@@H]3O[C@H](CO)[C@@H](O)[C@H](O)[C@H]3O)CC[C@]3(C)C(=CCC4[C@@]5(C)C[C@@H](O)[C@H](O)[C@](C)(C=O)C5CC[C@]43C)[C@@H]2[C@@H]1O (some centres not stated)
inactive: Potency [1] | Potency [2] | Potency [3] | Potency [5] | Potency [6]
active: Potency [4] 3.98 µM

Cc1ccc(C(=O)Nc2noc3ccccc23)cc1
inactive: Potency [1] | Potency [2] | Potency [4] | Potency [5] | Potency [6]
active: Potency [3] 84.9 nM

COC(=O)N[C@@H](C)CNc1nccc(-c2cn(C(C)C)nc2-c2cc(Cl)cc(NS(C)(=O)=O)c2F)n1
inactive: Potency [1] | Potency [2] | Potency [3] | Potency [4] | Potency [5]

Cc1cc(Nc2nc(NC(C)c3ncc(F)cn3)ncc2Cl)n[nH]1 (configuration not stated)
inactive: Potency [1] | Potency [2] | Potency [3] | Potency [4] | Potency [5] | Potency [6]

CC(=O)OCC1(O)CCC2C(COC3OC(CO)C(O)C(O)C3OC(=O)/C=C/c3ccc(O)cc3)=COC(OC(=O)CC(C)C)C21 (configuration not stated)
inactive: Potency [1] | Potency [2] | Potency [3] | Potency [4] | Potency [5]

O=C(O)COCCN1CCN([C@H](c2ccccc2)c2ccc(Cl)cc2)CC1
inactive: Potency [1] | Potency [2] | Potency [3] | Potency [4] | Potency [5] | Potency [6]

Cc1cccc(C)c1OCc1cc(C(=O)N2CCC(c3ccncc3)CC2)no1
inactive: Potency [1] | Potency [2] | Potency [3] | Potency [4] | Potency [5] | Potency [6]

C/C=C/C=C/C=C/C(=O)OC1C=C(C=O)C(O)(C(=O)O)C2(C)CCCC(C)(C)C12 (configuration not stated)
active: Potency [4] 5.82 µM
inactive: Potency [1] | Potency [2] | Potency [3] | Potency [5]

COc1cc(Nc2nc3ccccc3nc2NS(=O)(=O)c2ccc(NC(=O)c3ccc(OC)c(C)c3)cc2)cc(OC)c1
active: Potency [4] 1.68 µM
inactive: Potency [1] | Potency [2] | Potency [3] | Potency [5] | Potency [6]

Cc1ccc(-c2c(C(=O)CF)n(CCCO)c3ncnc(N)c23)cc1
inactive: Potency [1] | Potency [2] | Potency [3] | Potency [4] | Potency [5] | Potency [6]

CC12CCC(OC3OC(CO)C(O)C(OC4OC(CO)C(O)C(O)C4O)C3O)CC1CCC1C2CCC2(C)/C(=C3/COC(=O)C3)CCC12O (configuration not stated)
inactive: Potency [1] | Potency [2] | Potency [3] | Potency [4] | Potency [5] | Potency [6]

N#C[C@@H]1CCCN1C(=O)CNC12CC3CC(CC(O)(C3)C1)C2
inactive: Potency [1] | Potency [2] | Potency [3] | Potency [4] | Potency [5] | Potency [6]

C=C1C(=O)OC2C1C(O)CC1(C)C(O)CCC(C=O)C21 (configuration not stated)
inactive: Potency [1] | Potency [2] | Potency [3] | Potency [4] | Potency [5]

CC(=O)O[C@@H]1[C@H](O)[C@@H](O[C@@H]2O[C@@H](C)[C@H](O[C@@H]3OC[C@@H](O)[C@H](O[C@@H]4OC[C@@H](O)[C@H](O)[C@H]4O)[C@H]3O)[C@@H](O[C@@H]3O[C@H](CO)[C@@H](O)[C@H](O)[C@H]3O)[C@H]2O)[C@H](OC(=O)[C@]23CCC(C)(C)C[C@H]2C2=CCC4[C@@]5(C)CC[C@H](O[C@@H]6O[C@H](C(=O)O)[C@@H](O)[C@H](O[C@@H]7OC[C@@H](O)[C@H](O)[C@H]7O)[C@H]6O[C@@H]6O[C@H](CO)[C@H](O)[C@H](O)[C@H]6O)[C@@](C)(C=O)C5CC[C@@]4(C)[C@]2(C)CC3)O[C@@H]1C (some centres not stated)
inactive: activity, negative = inhibition [1] -4.56% [at 9.52 µM] | activity change, negative = inhibition [2] 2.64% [at 9.73 µM] | activity change, negative = inhibition [3] 3.61% [at 6.45 µM] | activity change, negative = thiol reactive [4] 306% [at 6.41 µM] | activity, negative = inhibition [5] 0% [at 6.45 µM] | redox activity (% of DA3003) [6] -0.0347% [at 6.41 µM]
